Laboratory results reported in PubChem BioAssay (EPA / NIEHS).
Results filed as inconclusive are left out. Calls of active or inactive are those of the source. Rule for the calls, unless noted: active = hit-call score of the fitted dose curve at least 0.9, where 1 is the maximum; inconclusive = response in the unintended direction; inactive = score below 0.9.

How the values were obtained:
[1] = ATG_VDRE_CIS: Attagene CIS-FACTORIAL HepG2 Assay for human Vitamin D Receptor Element (VDRE) (AID 2282968; active = hit-call score of the fitted dose curve at least 0.9, where 1 is the maximum; inactive = score below 0.9); settings: HepG2 VDRE cis-reporter transcription, actives raise or lower the signal
Summary of the method: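 Reporter mRNA induction, quantified by capillary electrophoresis of fluorescently labelled RT-PCR products, was read 24 h after dosing HepG2 cells carrying transiently transfected cis-regulated reporter units; gain or loss relative to DMSO.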

[2] = target: Steroid hormone receptor ERR1 (Homo sapiens) (UniProt P11474); assay: ATG_ERRa_TRANS: Attagene TRANS-FACTORIAL HepG2 Assay for human Estrogen-Related Receptor alpha (ERRa) (AID 2282971); settings: HepG2 Attagene TRANS reporter, ERRa transactivation
Summary of the method: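 HepG2 cells transiently transfected with GAL4-UAS reporter units and chimeric NR-Gal4 constructs; after 24 hour compound incubation, reporter mRNA quantified by RT-PCR, fluorescent labelling and capillary electrophoresis, gain of signal versus DMSO.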

[3] = target: X-box-binding protein 1 (Homo sapiens) (UniProt P17861); assay: ATG_Xbp1_CIS: Attagene CIS-FACTORIAL HepG2 Assay for human X-box Binding Protein 1 (XBP1) (AID 2282972; active = hit-call score of the fitted dose curve at least 0.9, where 1 is the maximum; inactive = score below 0.9); settings: HepG2 XBP1 cis-element reporter, Attagene multiplex; actives raise or lower the signal
Summary of the method: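 Fluorescence-labelled cDNA fragments from reporter transcripts, separated by capillary electrophoresis, give the signal. Source: HepG2 cells transfected with promoter-driven reporter units, harvested 24 h post-dose. DMSO served as reference for bidirectional curve fitting.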

[4] = ATG_M_19_TRANS: Attagene TRANS-FACTORIAL HepG2 Assay for M19 Transcription Factor (Internal Marker) (AID 2282974); settings: HepG2 Attagene TRANS-FACTORIAL M19 internal marker reporter
Summary of the method: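 Gain-of-signal in reporter mRNA, relative to DMSO, was scored from capillary electrophoresis fluorescence. HepG2 cells carried transiently transfected multiple reporter transcription units and were incubated with test chemicals for 24 h.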

[5] = ATG_GAL4_TRANS: Attagene TRANS-FACTORIAL HepG2 Assay for GAL4 (Internal Marker) (AID 2282976); settings: HepG2 Attagene TRANS GAL4 internal marker reporter
Summary of the method: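 Background-control readout: GAL4-UAS reporter transcript in transiently transfected HepG2 cells after 24 h compound exposure. Measured by RT-PCR, 6-FAM primer extension, HpaI digest and capillary electrophoresis; gain-of-signal fit versus DMSO.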

[6] = target: Glucocorticoid receptor (Homo sapiens) (UniProt P04150); assay: ATG_GR_TRANS: Attagene TRANS-FACTORIAL HepG2 Assay for human Glucocorticoid Receptor (GR) (AID 2282978); settings: HepG2 Attagene TRANS GR reporter, mRNA transcription;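 note: activators score as hits since higher reporter transcript over DMSO is fitted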
Summary of the method: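 HepG2 transient transfection, multiple reporter units, GAL4-UAS under NR-GAL4 chimera control. 24 h treatment. Reporter mRNA by RT-PCR/CE fluorescence, DMSO as negative control.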

[7] = target: Estrogen receptor (Homo sapiens) (UniProt P03372); assay: ATG_ERa_TRANS: Attagene TRANS-FACTORIAL HepG2 Assay for human Estrogen Receptor alpha (ERa) (AID 2282970); settings: HepG2 Attagene TRANS ERa GAL4 reporter, mRNA
Summary of the method: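 HepG2 cells transiently transfected with multiplexed GAL4-UAS reporter units read out chimeric NR-Gal4 activity. After 24 h compound exposure, reporter mRNA was quantified by RT-PCR, 6-FAM labeling, HpaI digestion and capillary electrophoresis, relative to DMSO.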

[8] = target: Androgen receptor (Homo sapiens) (UniProt P10275); assay: ATG_AR_TRANS: Attagene TRANS-FACTORIAL HepG2 Assay for human Androgen Receptor (AR) (AID 2282973); settings: HepG2 Attagene TRANS-FACTORIAL AR reporter transcription
Summary of the method: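 HepG2 cells transiently transfected with AR-Gal4 chimera and GAL4-UAS reporter units; chemical exposure 24 h. Reporter mRNA quantified by RT-PCR with fluorescent labelling and capillary electrophoresis; gain-of-signal fitted against DMSO.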

Measured: AC50

Chain of Glucocorticoid receptor (Homo sapiens) (P04150 whole entry, looked up, the tested form may be a part): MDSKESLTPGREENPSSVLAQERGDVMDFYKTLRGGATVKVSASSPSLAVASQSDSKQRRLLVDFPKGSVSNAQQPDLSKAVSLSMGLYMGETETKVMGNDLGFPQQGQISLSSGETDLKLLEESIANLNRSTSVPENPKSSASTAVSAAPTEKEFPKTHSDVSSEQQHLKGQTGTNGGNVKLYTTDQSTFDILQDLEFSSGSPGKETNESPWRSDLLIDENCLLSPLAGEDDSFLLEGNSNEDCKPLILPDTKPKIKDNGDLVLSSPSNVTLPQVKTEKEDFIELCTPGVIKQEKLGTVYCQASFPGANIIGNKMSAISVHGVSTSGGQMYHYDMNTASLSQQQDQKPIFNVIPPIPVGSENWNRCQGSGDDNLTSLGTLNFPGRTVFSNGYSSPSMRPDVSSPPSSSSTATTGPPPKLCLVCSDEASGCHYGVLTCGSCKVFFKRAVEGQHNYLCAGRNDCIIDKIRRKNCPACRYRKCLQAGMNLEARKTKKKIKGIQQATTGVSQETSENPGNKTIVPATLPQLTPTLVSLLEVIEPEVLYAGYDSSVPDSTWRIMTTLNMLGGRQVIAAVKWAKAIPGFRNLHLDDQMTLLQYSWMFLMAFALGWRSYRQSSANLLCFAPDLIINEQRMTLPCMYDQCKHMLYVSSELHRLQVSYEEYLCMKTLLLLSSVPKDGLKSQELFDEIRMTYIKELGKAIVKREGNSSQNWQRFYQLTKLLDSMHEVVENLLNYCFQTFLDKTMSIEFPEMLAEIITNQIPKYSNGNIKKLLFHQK
Chain of X-box-binding protein 1 (Homo sapiens) (P17861 whole entry, looked up, the tested form may be a part): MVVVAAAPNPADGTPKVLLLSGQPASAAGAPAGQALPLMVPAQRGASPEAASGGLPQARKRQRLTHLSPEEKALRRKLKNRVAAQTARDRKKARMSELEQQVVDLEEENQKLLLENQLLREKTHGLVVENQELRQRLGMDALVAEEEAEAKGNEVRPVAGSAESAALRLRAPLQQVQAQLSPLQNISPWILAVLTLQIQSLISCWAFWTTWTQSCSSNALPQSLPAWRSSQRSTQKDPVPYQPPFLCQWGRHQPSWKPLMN
Chain of Androgen receptor (Homo sapiens) (P10275 whole entry, looked up, the tested form may be a part): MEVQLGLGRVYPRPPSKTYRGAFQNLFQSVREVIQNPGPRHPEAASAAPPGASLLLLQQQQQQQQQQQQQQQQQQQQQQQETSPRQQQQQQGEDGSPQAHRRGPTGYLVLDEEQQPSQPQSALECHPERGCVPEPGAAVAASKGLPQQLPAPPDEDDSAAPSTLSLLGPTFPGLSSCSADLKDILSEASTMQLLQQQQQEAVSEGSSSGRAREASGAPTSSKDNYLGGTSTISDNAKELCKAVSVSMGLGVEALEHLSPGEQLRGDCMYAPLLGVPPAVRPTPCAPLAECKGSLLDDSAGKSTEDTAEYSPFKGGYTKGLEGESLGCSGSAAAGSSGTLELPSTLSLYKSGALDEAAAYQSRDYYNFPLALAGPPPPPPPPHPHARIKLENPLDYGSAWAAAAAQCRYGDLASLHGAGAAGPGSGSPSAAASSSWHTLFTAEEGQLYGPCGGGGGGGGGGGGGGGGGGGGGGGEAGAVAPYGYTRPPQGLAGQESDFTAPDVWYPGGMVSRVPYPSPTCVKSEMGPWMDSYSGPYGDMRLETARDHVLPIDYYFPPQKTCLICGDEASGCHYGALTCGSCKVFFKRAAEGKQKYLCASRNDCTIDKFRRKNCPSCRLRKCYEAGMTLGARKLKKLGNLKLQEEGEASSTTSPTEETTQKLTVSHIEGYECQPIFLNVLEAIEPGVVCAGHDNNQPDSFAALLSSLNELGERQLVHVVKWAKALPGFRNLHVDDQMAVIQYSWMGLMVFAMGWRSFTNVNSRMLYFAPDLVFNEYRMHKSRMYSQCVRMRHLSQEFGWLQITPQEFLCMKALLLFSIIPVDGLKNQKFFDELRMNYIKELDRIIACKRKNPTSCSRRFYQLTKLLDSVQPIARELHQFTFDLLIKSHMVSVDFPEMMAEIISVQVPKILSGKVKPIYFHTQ
Chain of Estrogen receptor (Homo sapiens) (P03372 whole entry, looked up, the tested form may be a part): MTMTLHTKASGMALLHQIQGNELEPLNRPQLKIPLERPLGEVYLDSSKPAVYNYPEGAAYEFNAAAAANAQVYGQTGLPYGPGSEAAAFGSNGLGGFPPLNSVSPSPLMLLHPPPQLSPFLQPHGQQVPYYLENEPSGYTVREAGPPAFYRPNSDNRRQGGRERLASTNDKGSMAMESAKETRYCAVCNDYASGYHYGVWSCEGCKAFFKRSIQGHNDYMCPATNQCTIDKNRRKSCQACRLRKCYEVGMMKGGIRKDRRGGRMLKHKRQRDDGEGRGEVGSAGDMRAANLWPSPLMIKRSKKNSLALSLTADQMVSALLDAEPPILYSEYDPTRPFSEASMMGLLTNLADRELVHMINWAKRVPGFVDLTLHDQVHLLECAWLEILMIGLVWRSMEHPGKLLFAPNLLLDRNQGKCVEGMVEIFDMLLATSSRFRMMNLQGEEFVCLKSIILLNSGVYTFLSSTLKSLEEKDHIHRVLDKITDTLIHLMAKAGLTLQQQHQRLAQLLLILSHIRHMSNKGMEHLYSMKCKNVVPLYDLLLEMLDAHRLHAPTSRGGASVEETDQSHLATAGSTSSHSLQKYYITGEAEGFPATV
Chain of Steroid hormone receptor ERR1 (Homo sapiens) (P11474 whole entry, looked up, the tested form may be a part): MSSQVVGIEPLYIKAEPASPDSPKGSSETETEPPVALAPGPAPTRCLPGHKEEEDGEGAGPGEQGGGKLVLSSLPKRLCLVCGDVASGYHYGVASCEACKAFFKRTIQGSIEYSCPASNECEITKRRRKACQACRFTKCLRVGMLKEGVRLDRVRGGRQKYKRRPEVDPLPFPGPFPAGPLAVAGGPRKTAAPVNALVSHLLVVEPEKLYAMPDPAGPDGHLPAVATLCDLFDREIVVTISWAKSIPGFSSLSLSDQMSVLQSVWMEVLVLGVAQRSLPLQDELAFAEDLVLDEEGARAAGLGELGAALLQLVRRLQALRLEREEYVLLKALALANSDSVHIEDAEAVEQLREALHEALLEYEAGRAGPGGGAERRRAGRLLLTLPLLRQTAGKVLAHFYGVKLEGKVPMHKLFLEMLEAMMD

C[C@]12CC[C@@H](O)C[C@@H]1CC[C@@H]1[C@@H]2CC[C@]2(C)C(=O)CC[C@@H]12
not listed: [7] | [8]
inactive: all other assays above

O=C(O)c1cc(I)cc(I)c1I
not listed: [2] | [8]
inactive: all other assays above

C[N+](C)(C)Cc1ccccc1
inactive: [1] | [7] | [4] | [5]

O=NN1CCOCC1
inactive: [1] | [7] | [3] | [5]

O=[N+]([O-])c1ccc(Nc2ccccc2)cc1
active: [1] 19.2 µM
inactive: [7] | [3] | [6]

CCOC(=O)CC(=O)CCl
active: [1] 27 µM | [3] 23.6 µM

C=CC(F)(C(F)(F)F)C(F)(F)C(F)(F)F (stereo not given)
inactive: [1] | [2] | [3]

Brc1ccc(Oc2c(Br)cc(Br)cc2Br)c(Br)c1
not listed: [3] | [7]
inactive: all other assays above

CCCCCCCCCCCCCl
inactive: [1] | [7] | [3] | [4] | [6]

C=CC(=O)[O][Sn]([CH2]CCC)([CH2]CCC)[CH2]CCC
active: [1] 0.266 µM | [3] 0.412 µM
inactive: [2] | [8] | [4] | [6]

Clc1ccc(C(Cl)(Cl)Cl)cn1
inactive: [1] | [7] | [3] | [6]

Nc1nc(=S)[nH][nH]1
not listed: [2] | [8]
inactive: all other assays above

CCOP(=S)(OCC)O/N=C(\C#N)c1ccccc1
inactive: [1] | [2] | [3] | [5] | [6]

O=C(NC(=O)c1c(F)cccc1F)Nc1cc(Cl)c(Oc2ncc(C(F)(F)F)cc2Cl)c(Cl)c1
inactive: [1] | [7] | [8] | [4]
